# TDP1 cell CPT: qHTS for Inhibitors of human tyrosyl-DNA phosphodiesterase 1 (TDP1): qHTS in cells in presence of CPT; chicken DT40 Tdp1-/-;hTDP1 cells + 20 nM CPT, ATP luminescence, 48 h; Potency, µM (series often up to 46.2 µM), usual class: inhibitors; 420,000 compounds, 12% hits; AID 686979, 2013; also: nearly all actives have a fitted effect of over 55% in size
#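 Chicken DT40 Tdp1-/- cells stably complemented with human TDP1 were seeded at 400 cells/well in medium containing 20 nM camptothecin, exposed to pin-transferred compounds, and grown at 37 °C for at least 48 hr. Viability was read as ATP luminescence.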
# HT1080NT lethal: qHTS for induction of synthetic lethality in tumor cells producing 2HG: qHTS for the HT-1080-NT fibrosarcoma cell line; HT-1080-NT fibrosarcoma viability, CellTiter-Glo ATP luminescence, 48 h; Potency, µM (doses to about 46.1 µM), most hits filed as cytotoxic; AID 686970, 2013; 360,000 compounds, 1.6% hits;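 also: NT is the 2HG producing partner of a matched IDH1 knockdown line; nearly all actives have a fitted effect of over 55% in size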
#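 Read-out is CellTiter-Glo luminescence after 10 minutes at room temperature, following 48 hours' compound treatment of HT-1080-NT cells (750 cells/well, RPMI, 5% FBS, 37 degrees C).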
# ELG1 DNA repair: qHTS screen for small molecules that inhibit ELG1-dependent DNA repair in human embryonic kidney (HEK293T) cells expressing luciferase-tagged ELG1 | HEK293T ELG1-luciferase reporter, luminescence, 16 h; DNA damage induced by 5-fluorouridine | Potency, µM (series often up to 46.1 µM), usual class: inhibitors | 330,000 compounds, 2.3% hits; also: nearly all actives have a fitted effect of over 55% in size
#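 Step one: seed 2,000 cells per well. Step two: pin-transfer compound or DMSO alongside 5-fluorouridine. Step three: incubate 16 hr, 37 °C, 5% CO2. Step four: add ONE-Glo, wait 30 min, read luminescence.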
# IL1B secr inh: qHTS for Inhibitors of Inflammasome Signaling: IL-1-beta AlphaLISA Primary Screen | 360,000 compounds, 4.7% hits | AID 743279, 2014 | activity change, % at 57.5 µM | THP-1 LPS/ATP IL-1B secretion, AlphaLISA, 16 h; stronger effect = lower value; in the data active = activity change below about -50%; inconclusive = mostly about -30% to -49%
#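 THP-1 cells pretreated 1 hr with compounds (up to 57.5 uM final), then stimulated with LPS (250 ng/mL final) plus ATP (1.25 mM final); secreted IL-1B measured by AlphaLISA after 16 hr, decreased signal indicating inhibition.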
# HT1080 IDH1KD tx: qHTS for induction of synthetic lethality in tumor cells producing 2HG: qHTS for the HT-1080-IDH1KD cell line | HT-1080 IDH1 knockdown viability, ATP luminescence, 48 h | Potency, µM (series often up to 46.1 µM), hits mostly cytotoxic | 360,000 compounds, 2% hits | AID 686971, 2013
#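 CellTiter-Glo luminescence after 48 h compound exposure at 37 degrees C of IDH1-knockdown HT-1080 cells in 5% FBS RPMI. %Activity scaled between DMSO wells and cell-free media wells, with curves fitted and assigned curve classes.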
# TDP1 cell noCPT: qHTS for Inhibitors of human tyrosyl-DNA phosphodiesterase 1 (TDP1): qHTS in cells in absence of CPT | AID 686978, 2013 | Potency, µM (top dose mostly 46.2 µM), most hits filed as inhibitors | 420,000 compounds, 15% hits | DT40 Tdp1-/- hTDP1 cells, no CPT, ATP luminescence, 48 h; also: nearly all actives have a fitted effect of over 55% in size
#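 Camptothecin absent (DMSO only). Human TDP1-complemented DT40 knockout cells, 400 cells/well, 37 °C for minimum 48 hr; ATP measured via CellTiter-Glo, 30 min dark incubation, luminescence.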
# A number is an active result; . = inactive; ? = inconclusive; / = no result shown; ! = repeats disagree; [ ] = remark or other dose. This is a sample that favours compounds with a hit; in the whole collection about 19% have one here. Unless noted, calls follow the shape of the dose curve; as a rule, active = well fitted curve in the direction sought with a large enough effect; inconclusive = small, poorly fitted or top-dose-only effect, or another doubt; inactive = no such curve, though single readings can be large; an effect the other way counts as inactive or inconclusive.
SMILES,TDP1 cell CPT,HT1080NT lethal,ELG1 DNA repair,IL1B secr inh,HT1080 IDH1KD tx,TDP1 cell noCPT
O=C(Cc1ccc([N+](=O)[O-])cc1)OCc1c(F)cccc1Cl,.,.,.,.,.,.
COCCCn1c(=O)c2sccc2n2c(CCCC(=O)Nc3cccc(C(F)(F)F)c3)nnc12,16.4µM,/,/,/,/,20.6µM
Cn1c(C(=O)NCCN2CCN(c3ccccc3F)CC2)cc2c(=O)n(C)c3ccccc3c21,18µM,.,?,.,.,23µM
COc1cc(C2C(C(=O)Nc3ccc(C)cc3C)=C(C)Nc3nc4ccccc4n32)cc(OC)c1OC (centres undefined),.,/,/,/,/,.
O=C(CCCCCCCC(=O)c1ccccc1)c1ccccc1,?,.,.,.,.,.
Oc1ccc(/C=N/Nc2nccnc2Cl)c(O)c1,3.3µM,.,?,.,?,3.3µM
O=C(NNC(=O)c1ccccc1OCc1ccc(F)cc1)c1ccccc1O,6.5µM,.,2.3µM,.,?,5.2µM
COc1ccc(C2CC(=O)C3=C(C2)NC(C)=C(C(=O)Nc2ccccc2C)C3c2coc3ccc(C)cc3c2=O)cc1OC (centres undefined),20.6µM,.,5.8µM,.,?,?
Cc1ccc2cc(CCNC(=O)c3ccc(S(=O)(=O)N4CCCCC4)cc3)c(=O)[nH]c2c1,?,.,?,.,.,23µM
CCOc1ccc(N2C(=O)CC(SCc3nc4ccccc4[nH]3)C2=O)cc1 (centres undefined),16µM,.,.,.,.,?
O=C1C2C3C=CC(C3)C2C(=O)N1/N=C/c1cc(Br)cc([N+](=O)[O-])c1O (centres undefined),?,?,.,.,?,23µM
O=c1[nH]cnc2sc(-c3ccccc3)cc12,.,.,?,.,.[9.24 µM],.
O=C(Nc1cccc(Br)c1)Nc1nc2c(s1)CCCCCC2,7.3µM,/,/,/,/,8.2µM
O=c1[nH]c2ccccc2c(O)c1O,8.2µM,18µM,3.3µM,-92,?,5.8µM
CC(OC(=O)c1cccc(N(C)C)c1)C(=O)N1CCc2ccccc2C1 (centres undefined),.,.,?,.,.,?
CCC(C)(C)NC(=O)C(c1ccc(OC)cc1)N(C(=O)CCC(=O)Nc1cc(C)on1)c1ccccc1F (centres undefined),.,.,.,.,.,.
COC(=O)[C@]12CCCCC=C1N(Cc1ccc(Cl)cc1Cl)C(=O)[C@H](CC(=O)NCCCCc1ccccc1)C2,?,?,/,-51,?,?
CN(C)C(=O)c1ccc(-c2cncnc2NCCc2cnc[nH]2)cc1,?,/,/,/,/,.
Nc1nonc1-n1nnc(C(=O)N/N=C/C=C/c2ccccc2)c1CSC1=NCCS1,?,?,?,-90,?,?
Cc1cc(C)cc(NC(=S)NCc2ccc3[nH]c4c(c3c2)CCCC4)c1,?,.,?,?,.,16µM
O=C(NCc1ccccn1)c1cnn(-c2nccc(-c3ccccc3F)n2)c1C1CC1,.[9.04 µM],/,/,/,/,.
CCCS(=O)(=O)NC(=O)C1(C)CCCN(C(=O)c2cc(C)n(C(C)(C)C)n2)C1 (centres undefined),.,.,/,.,.,.
CC(C)c1ccc(NC(=O)CCS(=O)(=O)c2ccc3c(c2)CC(=O)N3C)cc1,?,/,/,/,/,.
Cc1ccc2c(c1)N(C(=O)CSc1nncn1C)C(C)(C)c1ssc(=S)c1-2,25.9µM,.,.,.,.,?
Cc1ccc(/C=C(\C#N)C(=O)Nc2c(C)cccc2C)s1,?,.,.,.,.,21µM
SMILES,TDP1 cell CPT,HT1080NT lethal,ELG1 DNA repair,IL1B secr inh,HT1080 IDH1KD tx,TDP1 cell noCPT
CCNC(=O)NC(=O)C(C)OC(=O)c1oc2ccccc2c1CSC1CCCCC1 (centres undefined),?,.,.,.,.,?
CC(=O)CSc1nc(-c2ccccc2)c(-c2ccccc2)o1,.,.,.,.,.,.
CCN(CCNC(=O)CS(=O)(=O)Cc1nc(-c2cccc(OC)c2)oc1C)c1ccccc1,.,.,18µM,.,?,?
COc1ccc(CCC(=O)Nc2ncc(C)s2)cc1,.,.,.,.,.,.
CCOc1ccc(NC(=O)Nc2nnc(N3CCCCC3C)s2)cc1 (centres undefined),23µM,/,/,/,/,23µM
NC(=S)NNc1ccc(Cl)c(Cl)c1,?,.,.,.,.,?
OCCCc1ccccc1,.,/,/,/,/,.
CCOc1ccc(S(=O)(=O)Nc2cccc(Cl)c2)cc1,23µM,?,/,.,.[9.24 µM],?
Oc1ccc(N=Nc2n[nH]c(-c3ccc(Cl)cc3)n2)cc1,?,.,?,.,.,16µM
CCN1C(=O)[C@H]2[C@@H](c3ccc(-c4cc(C(C)=O)cs4)cc3)N3CCC[C@@]3(C(=O)OC)[C@H]2C1=O,?,.,?,.,.,23µM
O=c1[nH]ncc(N/N=C\c2ccc(O)cc2O)c1Cl,.,.,?,.,.,?
Cc1ccc(-c2nnc(Nc3ccc(O)cc3)c3ccccc23)cc1S(=O)(=O)NC(C)(C)CO,16µM,/,/,/,/,8.2µM
CC(C)=CC(=O)OCc1csc(CC(=O)Nc2ccccc2C)n1,.,.,.,.,.,.
CCN(CC)C(=O)C(Sc1nnnn1-c1ccc(O)cc1)c1ccccc1 (centres undefined),.,.,.,-74,.,?
O=C(Cc1cccc2ccccc12)N/N=C/c1ccc(O)c([N+](=O)[O-])c1,.,.,.,.,.,.
Cc1cccc(C)c1NC(=O)CS(=O)(=O)c1nc(-c2ccc(Cl)cc2)cn1-c1ccccc1,9.2µM,/,/,/,/,16µM
CN[C@H]1C[C@H]2c3cc(N4CCN(C)CC4)ccc3CCN2C(=O)[C@H]1[C@H](C)O,.,.,/,.,.,.
O=C(Nc1ccc(Oc2c(F)c(F)c(F)c(F)c2F)cc1)OC1CCN2Cc3ccccc3N=C12 (centres undefined),5.17µM,?,?,-94.9,?,2.31µM
COc1ccc(OC)c(NC(=O)CSc2ccc3nnc(-c4cccnc4)n3n2)c1,.,.,.,.,.,.

# Compound activity from PubChem.
